This passage reports outcome and AC50 results from PubChem BioAssay (EPA / NIEHS).

Activity calls are given as the source filed them. How the source made its calls: active means hit-call score of the fitted dose curve at least 0.9, where 1 is the maximum; inactive means score below 0.9.

Read-out in the assay: Glutathione S-Transferase (GSTA2), GSTA2 (gene 2939)
As to the kind of experiment: LTEA_HepaRG_GSTA2: Life Technologies and Expression Analysis (LTEA) Assay for Glutathione S-Transferase (GSTA2) using HepaRG (AID 2283497). The note with it: mRNA level, 48 h; actives raise or lower the signal. In short, it runs like this: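 HepaRG, 48 h dosing, 8-pt half-log CRC from 100 uM, 0.5% DMSO vehicle, n=2; RNA → Fluidigm TaqMan qRT-PCR; GSTA2 vs ACTB/GAPDH/POLR2A; gain/loss fit vs DMSO.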
For the compound `CC(C)(O)C(=O)Nc1ccc([N+](=O)[O-])c(C(F)(F)F)c1`, the call was inactive.

As to `CCC(C)(CC)c1cc(NC(=O)c2c(OC)cccc2OC)on1`, the compound was classed as inactive.

As for `Cc1ccccc1O`, the compound was classed as inactive.

`CN(C)CCO`: the compound was classed as inactive.

With `Cc1ccccc1CO[C@@H]1C[C@@]2(C(C)C)CC[C@]1(C)O2`, the compound was classed as inactive.

Take `Cc1cc(-c2ccc(N)c(C)c2)ccc1N`: the call was inactive.

With `c1cc2ccc3cccc4ccc(c1)c2c34`, the compound was called inactive.

By AC50 is commonly meant the midpoint of the concentration-response curve, whichever way the signal moves. Consider `Oc1c(Cl)c(Cl)c(Cl)c(Cl)c1Cl`, for which the AC50 is 3.87 µM (active).

On to `O=NN(c1ccccc1)c1ccccc1`, for which the compound was classed as inactive.

With `Clc1ccc(C(c2ccccc2Cl)C(Cl)(Cl)Cl)cc1` (configuration not stated), the compound was called inactive.

Consider `NS(=O)(=O)C(F)(F)C(F)(F)C(F)(F)C(F)(F)C(F)(F)C(F)(F)C(F)(F)C(F)(F)F`, for which the AC50 was 13 µM (active).

`O=S(=O)(O)C(F)(F)C(F)(F)C(F)(F)C(F)(F)F`: the compound was classed as inactive.

Regarding `Nc1ccc(-c2ccc(N)cc2)cc1`, the compound was called inactive.

On to `C=CC(N)=O`, for which the result was inactive.

Take `CCOCCOC(C)=O`: the result was inactive.

As to `O=C(O)C(F)(F)C(F)(F)C(F)(F)C(F)(F)C(F)(F)C(F)(F)C(F)(F)C(F)(F)F`, the AC50 was 86.8 µM (active).

With `CCCCCCCCCc1ccc(O)cc1`, the compound was called inactive.

For `CO/C=C(/C(=O)OC)c1ccccc1COc1cccc(C(F)(F)F)n1`, the AC50 is 9.29 µM (active).

As to `ClC1=C(Cl)[C@]2(Cl)[C@@H]3[C@@H]4C[C@@H]([C@H]5O[C@@H]45)[C@@H]3[C@@]1(Cl)C2(Cl)Cl`, the AC50 is 50 µM (active).

Take `Cc1ccccc1[N+](=O)[O-]`: the outcome was inactive.

Turning to `Oc1ccc(Cl)cc1Cl`, the call was inactive.

In the case of `Clc1ccc(C(Cl)(Cl)Cl)cc1`, the compound was called inactive.
